The results in this text go back to PubChem BioAssay AID2094 (Broad Institute, 2009).

Screen size: about 300,000 compounds; about 1,200 (0.4%) were called active. This is one part of a sample in which actives are shown more often than they occur. Rule as the data show it: active = activity change below about -75% (passing the limit was not always enough); inconclusive = no clear call, values can overlap the other calls.

The assay is described as follows: modulation of AI-2 quorum-sensing luminescence – JMH597 strain, luminescence/OD600 ratio, primary screen (AID 2094).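 Also: luminescence divided by OD600 gain over 9 h not by final OD600 alone.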 To be noted: Vibrio harveyi JMH597 AI-2 luminescence/OD600 ratio, 9 h; at 7.5 µM; hits give low values; 0 = neutral-control median; strain lacks LuxN and CqsS sensors.
In the case of `CCN(CC(=O)Nc1cccc(S(=O)(=O)N2CCCCC2)c1)Cc1ccccc1`, the activity change is 24.8% (inactive).
On to `Cc1cc(C)c(C(N)=O)c(Cl)n1`, for which the activity change is -0.00035% (inactive).
Next, `CCOc1ccc(/C=N\NC(=O)c2c(C)nc3cc(C)ccn23)cc1`: 2.9% (inactive); `Cn1nnnc1SCC(=O)Nc1nc2ccccc2s1`: 32.4% (inactive); `O=C(c1cc(-c2ccc(O)cc2)on1)N1CCOCC1`: 2.48% (inactive).
As for `COc1ccc(CN2CCn3ncc(C(=O)Nc4ccc(Cl)cc4Cl)c3C2=O)cc1`, the activity change was 23.8% (inactive).
For the compound `Cc1cc(C)nc(S/C=C/C(=O)c2ccccc2)n1`, the activity change was 4.08% (inactive).
With `Cc1cc(S(=O)(=O)N2CCOCC2)ccc1OCC(=O)N1CCOCC1`, the activity change was 18.8% (inactive).
As for `Cc1cccc(-c2noc(-c3ccc(F)cc3)n2)c1`, the activity change was 2.4% (inactive).
Next, `O=C(CC1SCCNC1=O)Nc1ccc(Cl)c(Cl)c1` (centres undefined): -87.7% (active); `CC(OC(=O)CNS(=O)(=O)/C=C/c1ccccc1)C(=O)Nc1ccc(S(=O)(=O)N2CCCC2)cc1` (centres undefined): 11.2% (inactive).
The value for `CC(Oc1ccc(-c2ccccc2)c(F)c1)c1ccn(S(=O)(=O)c2cccc3ccccc23)n1` (centres undefined) was 27.1% (inactive).
As to `CCN1C(=NCCc2cccnc2)N[C@@H](c2ccccc2)C(C(=O)OC)=C1C`, the activity change was 8.09% (inactive).
Next, `Cn1ccc(=NC=C(C#N)C#N)c2ccccc21`: 22.8% (inactive).
The value for `Cc1cccc(OCCC(=O)Nc2ccccc2C(N)=O)c1` was 11.3% (inactive); that for `O=C(O)c1ccc(N/N=C/c2cn(-c3ccccc3)nc2-c2cccs2)cc1` was -83.5% (active).
In the case of `O=C(Cn1cnc2ccccc2c1=O)Nc1cccc(S(=O)(=O)N2CCCCC2)c1`, the activity change is -81.4% (active).
In the case of `Cc1ccccc1C(=O)N1CCN(c2ccc(NC(=O)c3cccs3)cc2)CC1`, the activity change is 11.9% (inactive).
For `CCCCCc1ccc(-c2ccc(C(=O)O)cc2)nc1`, the activity change was -76% (active).
For `Cc1ccc(NC(=O)C2CC2c2ccccc2)cc1` (centres undefined), the activity change is -86.2% (active).
With `CC(C)c1ccc(/C=C/C(=O)NNC(=O)c2cccnc2)cc1`, the activity change was 5.1% (inactive).
The value for `Cn1c(N)c(C(=O)COC(=O)C23CC4CC(CC(C4)C2)C3)c(=O)n(C)c1=O` was 12.7% (inactive).
Next, `O=C(NC(=S)NC1CCCCC1)c1ccc(Cl)cc1`: 6.82% (inactive); `O=C(Nc1ccc(Oc2ccccc2)cc1)c1ccco1`: -96.6% (active); `Cc1ccc(NS(=O)(=O)c2cc3c(cc2C)NC(=O)CO3)cc1`: 20.3% (inactive).
In the case of `Cc1cccc(C)c1N1CCN(S(=O)(=O)N2CCOCC2)CC1`, the activity change is 0.226% (inactive).
On to `S=C(NCc1ccc(Cl)cc1)NC12CC3CC(CC(C3)C1)C2`, for which the activity change was -20.7% (inactive).
As to `O=C(O)/C=C/c1ccc2c(c1)OCCO2`, the activity change is 6.59% (inactive).
The value for `COc1ccc(C(=O)NC(=S)NNC(=O)c2c(-c3ccccc3)noc2C)cc1` was 26.1% (inactive).
In the case of `COC(=O)/C=C\C(=O)Nc1cccc([N+](=O)[O-])c1`, the activity change is -88.2% (active).
Regarding `CCCOCC(O)CC(CC)C(=O)NNC(=S)Nc1ccccc1` (centres undefined), the activity change was 0.623% (inactive).
Regarding `O=C(NNC(=S)Nc1ccc(F)cc1)[C@H]1C[C@@H]1c1ccccc1`, the activity change is -11.8% (inactive).
On to `CC(C)C(C)NC(=O)COc1ncnc2ccccc12` (centres undefined), for which the activity change is 19.9% (inactive).
Consider `O=C(NC(=O)N1CCSCC1)c1c(Cl)cccc1Cl`, for which the activity change was 19.3% (inactive).
`CCCc1ccc(OCCNC(=O)c2ccco2)cc1`: the activity change was -83.3% (active).
Next, `COc1cccc(CNC(=O)CCCC(=O)Nc2cccc([N+](=O)[O-])c2)c1`: 33.3% (inactive); `CN(C)S(=O)(=O)c1ccc(NC(=O)N2CCOCC2)cc1`: 11.7% (inactive).
Consider `O=S(=O)(c1ccc(Cl)cc1)N1CCCN(c2ccc(C(F)(F)F)cn2)CC1`, for which the activity change was 6.59% (inactive).
The value for `COc1ccc(/C(N)=N/OC(=O)Cc2ccccc2)cc1` was -87.5% (active); that for `O=S(=O)(Nc1ccccn1)c1cccc(S(=O)(=O)c2ccc(Cl)cc2)c1` was 3.88% (inactive).
Consider `Cc1ccsc1C(=O)OCC(=O)c1cc2ccccc2o1`, for which the activity change was -88.1% (active).
`Cc1ccc(C(=O)NNC(=O)c2ccncc2)cc1S(=O)(=O)N1CCCCC1`: the activity change is 18% (inactive).
On to `Cc1csc(=O)n1CC(=O)OCC(=O)N(CC(C)C)c1c(N)n(Cc2ccccc2)c(=O)[nH]c1=O`, for which the activity change was 6.79% (inactive).
Next, `CC(C)(C)c1ccc(Oc2ccc(N)cc2)cc1`: -23.7% (inactive); `COC(=O)c1ccc(NC(=O)CSc2nnc(C3CC3)n2C)cc1`: 40.9% (inactive).
On to `OC(CN=c1sc2ccccc2n1CC(O)COc1ccccc1)COc1ccccc1` (centres undefined), for which the activity change was 4.84% (inactive).
The value for `C=CS(=O)c1sc(Cl)c(N2CCOCC2)c1[N+](=O)[O-]` (centres undefined) was -83.3% (active); that for `CCCc1ccc(OCC(=O)NNC(=S)NC(=O)c2ccco2)cc1` was -5.63% (inactive); that for `CCCCCCC(O)(CCN1CCCCC1)c1ccccc1` (centres undefined) was 20% (inactive).
Consider `COc1ccc(C(=O)NCc2nnc(SCC(=O)NC3=NCCS3)n2C)cc1`, for which the activity change was -5.32% (inactive).
Consider `COc1ccc(NC(=O)CSCc2ccc([N+](=O)[O-])cc2)cc1OC`, for which the activity change is 3.16% (inactive).
For the compound `COc1ccc(CN(C)C(=O)c2cc(-c3ccc(C)cc3C)nc3ccccc23)c(OC)c1OC`, the activity change is 10.3% (inactive).
`CCc1nnc(NS(=O)(=O)c2ccc(NC(=O)c3cccc(OC(F)(F)C(F)F)c3)cc2)s1`: the activity change was 24.2% (inactive).
Regarding `CCOc1ccc(NC(=O)CC(Cc2ccc(Cl)cc2)C(=O)O)cc1` (centres undefined), the activity change was -20.6% (inactive).
Next, `O=C(CC1NCCNC1=O)Nc1cc(Cl)cc(Cl)c1` (centres undefined): 4.37% (inactive); `CCOC(=O)c1cn(Cc2cccc(C)c2)nn1`: 13.8% (inactive).
With `C/C(CC1CC(C)(C)OC1=O)=N/Nc1nc(-c2ccccc2)cs1` (centres undefined), the activity change was 26.9% (inactive).
For the compound `CN(C)c1ccc(/C=C/C(=O)c2ccc(C(C)(C)C)cc2)cc1[N+](=O)[O-]`, the activity change is 19.9% (inactive).
For the compound `O=C(c1cc(COc2cccc(C(F)(F)F)c2)on1)N1CCSCC1`, the activity change is -30.7% (inactive).
